Shown are actives, neighbours in structure and some others; about 7.3% of the full set was active somewhere.
AmpC inh no detg – blocks E. coli AmpC beta-lactamase in detergent-free assay; Potency, µM (highest dose often 57.1 µM), for the others: at the top dose activity change, negative = inhibition, usual class: inhibitors; AmpC nitrocefin hydrolysis, absorbance 480 nm, 0.0001% Triton; 330,000 compounds, 0.52% hits;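 also: potency is read from the fitted curve at half-maximal effect; plate controls were no compound for no effect and no enzyme for full effect; nearly all actives have a fitted effect of over 20% in size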
Target sequence (P00811 whole entry, looked up): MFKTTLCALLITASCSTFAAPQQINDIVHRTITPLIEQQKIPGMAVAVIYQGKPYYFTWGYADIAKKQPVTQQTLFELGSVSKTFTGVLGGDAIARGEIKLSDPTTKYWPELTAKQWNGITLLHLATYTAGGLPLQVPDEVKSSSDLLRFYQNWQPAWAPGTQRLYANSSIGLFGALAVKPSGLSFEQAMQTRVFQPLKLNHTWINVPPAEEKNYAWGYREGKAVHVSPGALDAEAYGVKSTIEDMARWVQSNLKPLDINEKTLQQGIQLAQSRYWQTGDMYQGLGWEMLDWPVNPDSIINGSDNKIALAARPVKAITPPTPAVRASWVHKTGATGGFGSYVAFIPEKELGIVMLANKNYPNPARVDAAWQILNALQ
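AmpC (5.3 nM in the dispensed reagent) in 20 mM phosphate pH 7.0 with 0.01% (detergent screen) or 0.0001% Triton X-100 was preincubated with compounds for 15 min at room temperature. Nitrocefin was then added from an 800 uM solution, and hydrolysis was followed at 480 nm.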
HCMV antiviral – blocks human cytomegalovirus replication; HFF cells, HCMV-luciferase reporter, 72 h; hits give low values; 410,000 compounds, 4.5% hits; activity change, negative = inhibition, % at 57.5 µM; in the data active = activity change below about -60%; inconclusive = no clear call, values can overlap the other calls; inactive = above about -39%
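Compounds were evaluated in HFFs infected with an HCMV luciferase reporter virus (MOI 1 PFU/cell). Luciferase in lysates collected 72 h post infection served as the replication measure.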
AmpC inh detg – blocks E. coli AmpC beta-lactamase in detergent assay | AmpC hydrolysis of nitrocefin, absorbance 480 nm, 0.01% Triton | Potency, µM (highest dose often 114 µM), for the others: at the highest dose activity change, negative = inhibition, most hits filed as inhibitors | 370,000 compounds, 0.041% hits;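 also: potency is read from the fitted curve at half-maximal effect; 0% = no-compound wells and -100% = no-enzyme wells; nearly all actives have a fitted effect of over 25% in size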
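AmpC (5.3 nM in the dispensed reagent) in 20 mM phosphate pH 7.0 with 0.01% (detergent screen) or 0.0001% Triton X-100 was preincubated with compounds for 15 min at room temperature. Nitrocefin was then added from an 800 uM solution, and hydrolysis was followed at 480 nm.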
HCV inhibitor – HCV inhibition | Huh7.5.1 HCVcc-Cre infection, luciferase reporter, 44 h | Potency, µM (series often up to 41.8 µM), inactives show at the top dose activity change, negative = inhibition, most hits filed as inhibitors | 340,000 compounds, 3.4% hits; also: potency is read from the fitted curve at half-maximal effect
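Cells seeded at 1,000/well and cultured 4 h, then compounds added followed by HCVcc-Cre virus (~0.5 moi). After 44 h further culture, luciferase substrate was added, plates held 15 min at room temperature, and luminescence read for 15 sec.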
FMDV antiviral – blocks foot and mouth disease virus; 410,000 compounds, 1.2% hits; AID 1159524; FMDV antiviral cell-based qHTS; Potency, µM (titrated, usually from 57.9 µM), without a hit: top-dose activity change, negative = inhibition, hits mostly inhibitors; calls by dose curve; tested in HEK293T cells; also: read-out not given here; potency is read from the fitted curve at half-maximal effect; nearly all actives have a fitted effect of over 45% in size
Starred values were filed as active, the others as inactive. Unless noted, calls follow the shape of the dose curve; as a rule, active = well fitted curve in the direction sought with a large enough effect; inconclusive = small, poorly fitted or top-dose-only effect, or another doubt; inactive = no such curve, though single readings can be large; an effect the other way counts as inactive or inconclusive. Unless noted, % is scaled to controls: 0 for no effect and ±100 for the full control effect.

How did COc1ccc(CCN2C(=O)CS/C2=N/NC(=O)c2ccccc2F)cc1OC do in these assays?
AmpC inh no detg: -15.7%; HCMV antiviral: 5.5; AmpC inh detg: -13.6%; HCV inhibitor: 9.6%; FMDV antiviral: -31.6%

How did O=C(CSCc1cccc(CSCC(=O)Nc2ccc3ccccc3c2)n1)Nc1ccc2ccccc2c1 do in these assays?
AmpC inh no detg: -50.3%; HCMV antiviral: -82.2*; AmpC inh detg: inconclusive; HCV inhibitor: 10µM*; FMDV antiviral: -27.3%

What do the screens show for `O=C(O)c1cccc(NC(=O)c2ccc3c(c2)C(=O)N(CC2CCCO2)C3=O)c1` (centres undefined)?
AmpC inh no detg: -15.0%; HCMV antiviral: -108.4*; AmpC inh detg: 1.6%; HCV inhibitor: 2.1%; FMDV antiviral: 15.8µM*

Results for Cc1ncc2c(n1)-c1cc(F)ccc1SC2 ?
AmpC inh no detg: 3.4%; HCMV antiviral: -12.1; AmpC inh detg: -0.9%; HCV inhibitor: -4.5%; FMDV antiviral: -3.5%

What do the screens show for `CC(=NNc1nc2ccccc2o1)c1cc2ccccc2cn1`?
HCMV antiviral: -99.1*; HCV inhibitor: inconclusive; FMDV antiviral: -20.3%

How did Cc1cnc(-n2ncc(C(=O)NCCc3ccccn3)c2C)nc1-c1ccc(F)cc1 do in these assays?
FMDV antiviral: -0.6%

Results for CC(C)(C)c1cc(-c2csc(Nc3ccccc3)[n+]2Cc2ccc(C(=O)O)cc2)cc(C(C)(C)C)c1O ?
AmpC inh no detg: -41.8%; AmpC inh detg: -4.9%; HCV inhibitor: 12.8%; FMDV antiviral: 31.6µM*

What do the screens show for `Cc1ccc(Cl)cc1N1CCN(C(=O)C2CCN(S(=O)(=O)c3ccc4c(c3)oc(=O)n4C)CC2)CC1`?
HCMV antiviral: active; AmpC inh detg: -6.7%; FMDV antiviral: inconclusive

Results for COc1ccc2nc(N3CCN(C(=O)CS(=O)(=O)c4ccc(C)cc4)CC3)sc2c1 ?
HCMV antiviral: -64.2*; AmpC inh detg: 3.0%; FMDV antiviral: inconclusive

How did N#Cc1cccc(NC(=O)CCN2C(=O)C3CCCCC3C2=O)c1 (centres undefined) do in these assays?
AmpC inh no detg: 1.7%; HCMV antiviral: 24.6; HCV inhibitor: -2.3%; FMDV antiviral: 0.5%

What do the screens show for `O=C(COc1coc(CN2CCc3ccccc32)cc1=O)Nc1cccc(F)c1`?
AmpC inh no detg: -8.2%; HCMV antiviral: -31.9; AmpC inh detg: inconclusive; HCV inhibitor: 4.8%; FMDV antiviral: -3.9%

How did CCOC(=O)c1cnc2c3c(noc13)CCC2 do in these assays?
HCMV antiviral: -101.4*

How did O=C(Nc1cccc(Cl)c1)c1ccc(OC(=S)N2CCOCC2)cc1 do in these assays?
AmpC inh no detg: -27.9%; HCMV antiviral: inconclusive; AmpC inh detg: 7.0%; HCV inhibitor: 12.6µM*; FMDV antiviral: 8.7%

Results for C#CCN(C[C@@H]1[C@@H](OC(=O)NCc2ccccc2F)[C@@H](OC(=O)NCc2ccccc2F)Cn2c(=O)ccc(=O)n21)S(=O)(=O)c1ccc(C)cc1 ?
HCMV antiviral: -99.5*; FMDV antiviral: 14.1µM*

How did COCc1cccc(-c2cccc3c2COCC(=O)N3Cc2ccccc2)c1 do in these assays?
HCMV antiviral: -4.7

How did CCCSc1cc(N2CCN(C)CC2)nc(-c2ccc(OC)cc2)n1 do in these assays?
AmpC inh no detg: 112.3%; HCMV antiviral: -35.3; AmpC inh detg: -0.8%; HCV inhibitor: 14.1µM*; FMDV antiviral: -5.2%

What do the screens show for `Cc1[nH]c2ccccc2c1/C=N/NC(=O)c1cccc([N+](=O)[O-])c1`?
AmpC inh no detg: -25.5%; HCMV antiviral: -61.4*; AmpC inh detg: 0.6%; HCV inhibitor: -29.5%; FMDV antiviral: -11.4%

What do the screens show for `CC(=O)Nc1cccc(NC(=O)CC2(C)N=C(c3cccc(Br)c3)N(C)O2)c1` (centres undefined)?
HCMV antiviral: -12.5
